In PubChem BioAssay (NCI):
Compounds without any hit were thinned out: in the full panel of roughly 83,000, 20% have a hit.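 Compound tested at a single concentration for 48 hours in 96-well plates; a percent growth value below 10 was scored as active.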 Active and inactive are the calls of the source.

Test system: NCI-H23 lung
Assay: NCI-60 one-dose screen, 48 h (100 = growth as untreated, 0 = no growth, -100 = all killed)
Conditions: 10 µM unless noted
Method: Growth inhibition of the NCI-H23 human Non-Small Cell Lung tumor cell line is measured as a screen for anti-cancer activity. Cells are grown in 96 well plates and exposed to the test compound for 48 hours. Compounds are tested at a single concentration, which is 10^-5 M for most compounds. The reported endpoint is percent growth (GI% or GIPRCNT), where numbers from 0 - 100% represent growth inhibition, and numbers from -100% - 0 represent cell death. For example, a value of 40 represents 60% growth inhibition. A value of 0 means no net growth occurred over the course of the experiment. A value of -40 indicates 40% of cells at the beginning of the experiment died by the end of the experiment. A value of -100 means all cells are dead at the end of the experiment.
NCI-60 Human Tumor Cell Lines Screen was performed using the standard one-dose NCI protocol, which is described in more detail at https://dtp.cancer.gov/discovery_development/nci-60/default.htm.
Compounds with GIPRCNT values below 10 were considered active. Activity score was based on GIPRCNT using the following formula: […]
Score is 0 for GIPRCNT values of 100 or above, 50 for GIPRCNT values of 0, and 100 for GIPRCNT values of -100.

SMILES	growth
COc1cccc(-c2nc3cc(NC(=O)c4ccc(Cl)c(C#N)c4)ccc3o2)c1	-18.8% (active)
O=C(N/N=C/c1cccc([N+](=O)[O-])c1)c1ccc(Br)o1	102% (inactive)
C[C@H]1O[C@@H](O[C@H]2[C@@H](O)C[C@H](O[C@H]3[C@@H](O)C[C@H](O[C@H]4CC[C@]5(C)C6CC[C@]7(C)[C@@H](C8=CC(=O)OC8)CC[C@]7(O)C6CC[C@@H]5C4)O[C@@H]3C)O[C@@H]2C)C[C@H](O)[C@@H]1O (stereo not given in full)	-47.5% (active)
COc1cnc2c(c1)C(=O)c1c-2n(CCCN2CCOCC2)c(=O)c2cc(F)ccc12	-15% (active)
COc1ccc(-c2cc(-c3cccnc3)nc(S(=O)(=O)CC(=O)Nc3ccc(C)cc3)c2C#N)cc1OC	85% (inactive)
O=Cc1ncc(-c2ccc(C(F)(F)F)cc2)c(NC2CCCCCC2)n1	-73.1% [100 µM] (active)
O=C(O)c1ccc(CNS(=O)(=O)c2ccc3ccccc3c2)cc1	119% (inactive)
COc1ccc2nc(-c3ccc(Cl)cc3)cc(-c3nnc(SCC(=O)Nc4ccc(C(C)=O)cc4)n3-c3ccccc3)c2c1	100% (inactive)
CSc1nc(-c2ccc(O)cc2O)c2c(=O)[nH]c(Nc3ccc(S(=O)(=O)Nc4nc(C)cc(C)n4)cc3)nc2n1	105% (inactive)
CC(=O)Nc1cc(C(c2ccccc2)c2ccccc2)cc(C(c2ccccc2)c2ccccc2)c1C	60% (inactive)
Nc1nc(Nc2ccccc2SSc2ccccc2Nc2nc(N)nc(-c3cccc(Cl)c3)n2)nc(-c2cccc(Cl)c2)n1	78.6% (inactive)
Clc1ccc2[nH]cc(-c3cncn3CCc3ccccc3)c2c1	45.6% (inactive)
N#CC(C#N)C(C#N)C#N	97.7% (inactive)
Cc1nn(-c2nc3ccccc3s2)c(C)c1Oc1ccccc1O	109% (inactive)
COc1ccc2c(=O)c(OC)c(-c3cc(OC)c(OC)c(OC)c3)oc2c1	86.4% (inactive)
CCN(CC)CCSc1ncnc2c1cnn2-c1ccc(S(N)(=O)=O)cc1	94.9% (inactive)
CCOc1cc(/C=C/C(=O)CC(=O)/C=C/c2ccc(OC(=O)CNCCN(CC)CC)c(OCC)c2)ccc1OC(=O)CNCCN(CC)CC	-35.6% (active)
NS(=O)(=O)N(c1cc(C(F)(F)F)cc(C(F)(F)F)c1)C1CCN(Cc2ccc(C(F)(F)F)cc2)CC1	9.79% (active)
O=C(CNC(=O)c1cccc2ccccc12)Nc1ccccc1Oc1ccc(O)cc1	37.2% [5 µM] (inactive)
COc1ccc2c(c1)CC[C@@H]1[C@@H]2CC[C@]2(C)[C@@H](O)C(=O)C[C@@H]12	102% (inactive)

SMILES	growth
COc1ccc(C2=NN(C(C)=O)C(c3cccc(Nc4ccnc5cc(Cl)ccc45)c3)C2)cc1 (stereo not given)	60.7% (inactive)
CCN(CC)c1ccc(/C=C/C(=O)c2cccc(NS(C)(=O)=O)c2)cc1	18.7% (inactive)
Cc1sc2nc3c4ccccc4c(NCCCN(C)C)nn3c(=O)c2c1C	60.9% (inactive)
CN(C)c1ccc(-c2nc3ncc(Br)cc3o2)cc1	87.5% (inactive)
CC(=O)OC1Oc2cc(C)c(C)cc2-c2oc(=O)c(-c3ccccc3)cc21 (stereo not given)	46.3% (inactive)
CCCCCCC(CC#N)(CCC)CCCC (stereo not given)	110% (inactive)
CCCCCc1c(C)[nH]c(/C=C2\N=C(c3ccc[nH]3)C=C2Oc2ccc(Cl)cc2)c1C	-46.3% [100 µM] (active)
COc1ccc(-c2cc(-c3cccnc3)nc3sc(C(=O)Nc4ccccc4)c(N)c23)cc1OC	87.8% (inactive)
CC(=O)N1N=C(c2ccc(Nc3ccnc4cc(Cl)ccc34)cc2)CC1c1ccc(Cl)cc1 (stereo not given)	67.8% (inactive)
O=C(N/N=C/c1cccc(O)c1)c1ccc(C(F)(F)F)nc1Nc1cccc(C(F)(F)F)c1	13.4% (inactive)
O=C(NCCNC(=O)Oc1cccc2ccccc12)Oc1cccc2ccccc12	91.2% (inactive)
Cc1[nH]cnc1/C=C1\SC(N2CCCCC2)=NC1=O	101% (inactive)
O=C(Nc1cccc(Cl)c1)Nc1cccc(Cl)c1	35.8% (inactive)
CC[C@@H](c1ccc(O)c(O)c1)[C@@H](CC)c1ccc(O)c(O)c1	96.6% (inactive)
Cc1ccc(OCC(=O)Nc2ccc(Oc3ccccc3)cc2)c([N+](=O)[O-])n1	47% (inactive)
CCN1CCN(c2nc(NNC(=O)Cc3ccccc3)nc(N3CCN(C(c4ccccc4)c4ccccc4)CC3)n2)CC1	95.1% (inactive)
C[C@H]1c2cccc(O)c2C(O)=C2C(=O)[C@]3(O)C(O)=C(C(N)=O)C(=O)[C@@H](N(C)C)[C@@H]3[C@@H](O)[C@@H]21	41.5% (inactive)
C[C@]12CCC(=O)C=C1CC[C@H]1[C@@H]3C[C@@H](O)[C@](O)(C(=O)CO)[C@@]3(C)C[C@H](O)[C@@]12F	110% (inactive)
COc1ccc2c(c1)sc1nc(-c3ccc(Br)cc3)cn12	100% (inactive)
Cc1ccc(C(=O)Cc2ccccc2)c(O)c1	101% (inactive)
